According to PubChem BioAssay (Tox21):
Records with an inconclusive call do not appear. Active and inactive are the calls of the source. Calls come from the whole dose curve; as a rule, active = well fitted curve in the direction sought with a large enough effect in the repeat runs; inconclusive = weak or mixed curves; inactive = no such curve, though single readings can be large; an effect the other way counts as inactive or inconclusive.

Experiments:
[1] = qHTS RealTime-Glo MT Cell Viability Assay in HepG2 cells - 40 hour (AID 1224870); note: nearly all actives have a fitted effect of over 50% in size
Method in brief: (§1)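 HepG2 cells (600/well) mixed with RealTime-Glo MT reagent, settled 5 h at 37 C/5% CO2 before compound addition. Nonlytic NanoLuc luminescence from viable-cell prosubstrate reduction read repeatedly during 40 h treatment at 37 C.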

[2] = A CellTox Green Cytotoxicity Assay to monitor cytotoxicity in HEK293 cells - 40 hour (AID 1224871); note: nearly all actives have a fitted effect of over 45% in size
Method in brief: (§2)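 Each value comes from one timepoint of a single continuous run in which HEK293 cells with CellTox Green were exposed to compound for up to 40 h at 37 C, dye fluorescence rising with cell death.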

[3] = qHTS RealTime-Glo MT Cell Viability Assay in HEK293 cells - 16 hour (AID 1224872); note: nearly all actives have a fitted effect of over 50% in size; note: potency is the fitted concentration of half-maximal effect; for activity change, negative = cytotoxicity: top concentration of the series differs between compounds
Method in brief: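 Homogeneous bioluminescent viability format in HEK293 cells (600 cells/well). Following 5 h at 37 C/5% CO2, 23 nL compound was pintooled; the signal was measured repeatedly during 40 h incubation.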

[4] = qHTS RealTime-Glo MT Cell Viability Assay in HepG2 cells - 8 hour (AID 1224873); note: nearly all actives have a fitted effect of over 55% in size
Method in brief: as §1

[5] = qHTS RealTime-Glo MT Cell Viability Assay in HEK293 cells - 40 hour (AID 1224874); conditions: RealTime-Glo luminescence; max response: stronger effect = lower value; note: nearly all actives have a fitted effect of over 50% in size; note: potency is the fitted concentration of half-maximal effect
Method in brief: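 qHTS format; HEK293 cells with NanoLuc/prosubstrate reagent, 37 C/5% CO2 for 5 h pre-dosing; compounds 23 nL in DMSO; luminescence at each time point reflects viable cells.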

[6] = A CellTox Green Cytotoxicity Assay to monitor cytotoxicity in HEK293 cells - 24 hour (AID 1224875); note: series mostly up to about 77 µM; nearly all actives have a fitted effect of over 45% in size
Method in brief: as §2

[7] = A CellTox Green Cytotoxicity Assay to monitor cytotoxicity in HepG2 cells - 16 hour (AID 1224876); note: nearly all actives have a fitted effect of over 45% in size
Method in brief: (§3)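 Continuous culture of HepG2 cells with a membrane-impermeant DNA dye; rising fluorescence marks dead cells. Compound exposure lasted up to 40 h at 37 C, with reads every 8 h from 0 h.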

[8] = qHTS RealTime-Glo MT Cell Viability Assay in HepG2 cells - 32 hour (AID 1224877); note: nearly all actives have a fitted effect of over 55% in size
Method in brief: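 Cell number in HepG2 cultures estimated from NanoLuc luminescence generated by metabolic reduction of a prosubstrate by living cells. The homogeneous, nonlytic format allowed repeated reads at 0, 8, 16, 24, 32 and 40 h of compound exposure.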

[9] = A CellTox Green Cytotoxicity Assay to monitor cytotoxicity in HepG2 cells - 24 hour (AID 1224878); note: nearly all actives have a fitted effect of over 45% in size
Method in brief: as §3

[10] = A CellTox Green Cytotoxicity Assay to monitor cytotoxicity in HepG2 cells - 40 hour (AID 1224879); note: nearly all actives have a fitted effect of over 40% in size
Method in brief: as §3
% is set by controls: 0 for no effect and ±100 for the full control effect.

CCC(=O)Nc1cccc(N)c1
inactive: Potency [1] | Potency [2] | Potency [3] | outcome [4] | max response [5] 0.318% | Potency [6] | Potency [7] | Potency [8] | Potency [9] | Potency [10]

NS(=O)(=O)c1cc2c(cc1C(F)(F)F)NC(Cc1ccccc1)NS2(=O)=O (stereo unspecified)
inactive: Potency [1] | Potency [2] | Potency [3] | outcome [4] | max response [5] -7.67% | Potency [6] | Potency [7] | Potency [8] | Potency [9]

O=c1[nH]c2ccccc2c(=O)n1CCCl
inactive: Potency [1] | Potency [2] | Potency [3] | outcome [4] | max response [5] 3.48% | Potency [6] | Potency [7] | Potency [8] | Potency [9] | Potency [10]

CSc1nc(NC2CC2)nc(NC(C)(C)C)n1
active: Potency [3] 24.5 µM | Potency [5] 24.5 µM
inactive: Potency [1] | Potency [2] | outcome [4] | Potency [6] | Potency [7] | Potency [8] | Potency [9] | Potency [10]

NCC[C@H](O)C(=O)N[C@@H]1C[C@H](N)[C@@H](O[C@H]2O[C@H](CN)[C@@H](O)[C@H](O)[C@H]2O)[C@H](O)[C@H]1O[C@H]1O[C@H](CO)[C@@H](O)[C@H](N)[C@H]1O
inactive: activity change, negative = cytotoxic [1] -0.912% [at 0.29 µM] | cytotoxicity increase [2] -3.46% [at 0.29 µM] | activity change, negative = cytotoxicity [3] -0.0333% [at 0.29 µM] | viability change, negative = cytotoxic [4] -0.5% [at 0.29 µM] | max response [5] 5.14% | activity change [6] 2.36% [at 0.29 µM, stronger effect = higher value] | cytotoxicity increase [7] -3.16% [at 0.29 µM] | activity change, negative = cytotoxic [8] -1.54% [at 0.29 µM] | cytotoxicity [9] -1.2% [at 0.29 µM] | cytotoxicity increase [10] -4.11% [at 0.29 µM]

Nc1nc(F)nc2c1ncn2[C@@H]1O[C@H](CO)[C@@H](O)[C@@H]1O
inactive: Potency [1] | Potency [2] | Potency [3] | outcome [4] | max response [5] -1.6% | Potency [6] | Potency [7] | Potency [8] | Potency [9] | Potency [10]

O=C(O)C1CCC1
inactive: Potency [1] | Potency [2] | Potency [3] | outcome [4] | max response [5] -0.0608% | Potency [6] | Potency [7] | Potency [8] | Potency [9] | Potency [10]

Nc1ncnc2c1ncn2Cc1c(F)cccc1Cl
inactive: Potency [1] | Potency [2] | Potency [3] | outcome [4] | max response [5] -12.1% | Potency [6] | Potency [7] | Potency [8] | Potency [9] | Potency [10]

C=C[Si](OC)(OC)OC
inactive: Potency [1] | Potency [2] | Potency [3] | outcome [4] | max response [5] 16.1% | Potency [6] | Potency [7] | Potency [8] | Potency [9] | Potency [10]

CCCCCCC(=O)OCC
inactive: Potency [1] | Potency [2] | Potency [3] | outcome [4] | max response [5] 14.5% | Potency [6] | Potency [7] | Potency [8] | Potency [9] | Potency [10]

CO[Si](CCCNCCC[Si](OC)(OC)OC)(OC)OC
inactive: Potency [1] | Potency [2] | Potency [3] | outcome [4] | max response [5] 5.67% | Potency [6] | Potency [7] | Potency [8] | Potency [9]

CC(C)COC(=O)C(C)C
inactive: Potency [1] | Potency [2] | Potency [3] | outcome [4] | max response [5] 3.76% | Potency [6] | Potency [7] | Potency [8] | Potency [9]

CCCc1ccc(N)cc1
inactive: Potency [1] | Potency [2] | Potency [3] | outcome [4] | max response [5] -1.79% | Potency [6] | Potency [7] | Potency [8] | Potency [9] | Potency [10]

C#CC(O)CCCCC (stereo unspecified)
inactive: Potency [1] | Potency [2] | Potency [3] | outcome [4] | max response [5] 8.88% | Potency [6] | Potency [7] | Potency [8] | Potency [9]

N#CC1(O)CCCCC1
inactive: Potency [1] | Potency [2] | Potency [3] | outcome [4] | max response [5] -16.1% | Potency [6] | Potency [7] | Potency [8] | Potency [9] | Potency [10]

CC/C=C\C#N
inactive: Potency [1] | Potency [2] | Potency [3] | outcome [4] | max response [5] 20.1% | Potency [6] | Potency [7] | Potency [8] | Potency [9] | Potency [10]

CN(C)N=Nc1ccccc1
inactive: Potency [1] | Potency [2] | Potency [3] | outcome [4] | max response [5] 15% | Potency [6] | Potency [7] | Potency [8] | Potency [9] | Potency [10]

CCCCCN(CCCCC)C(=O)C(CCC(=O)O)NC(=O)c1ccc(Cl)c(Cl)c1 (stereo unspecified)
inactive: Potency [1] | Potency [2] | Potency [3] | outcome [4] | max response [5] -6.43% | Potency [6] | Potency [7] | Potency [8] | Potency [9] | Potency [10]

CCCC(C)CO (stereo unspecified)
inactive: Potency [1] | Potency [2] | Potency [3] | outcome [4] | max response [5] 8.5% | Potency [6] | Potency [7] | Potency [8] | Potency [9] | Potency [10]

CCCCOCC(C)OCC(C)O (stereo unspecified)
inactive: Potency [1] | Potency [2] | Potency [3] | outcome [4] | max response [5] 2.63% | Potency [6] | Potency [7] | Potency [8] | Potency [9] | Potency [10]

NC(CS)C(=O)O (stereo unspecified)
inactive: Potency [1] | Potency [2] | Potency [3] | outcome [4] | max response [5] 1.35% | Potency [6] | Potency [7] | Potency [8] | Potency [9] | Potency [10]

O=C1C(CCS(=O)c2ccccc2)C(=O)N(c2ccccc2)N1c1ccccc1 (stereo unspecified)
inactive: Potency [1] | Potency [2] | Potency [3] | outcome [4] | max response [5] 1.04% | Potency [6] | Potency [7] | Potency [8] | Potency [9] | Potency [10]
